Assay [1] can be described thus: qHTS assay to identify small molecule agonists of the RXR signaling pathway - cell viability counter screen (AID 1159529).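 For activity change, negative = cytotoxicity: HEK 293T cells carrying an RXR-alpha UAS beta-lactamase reporter; series mostly up to about 77 µM.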 Note: nearly all actives have a fitted effect of over 50% in size. Note: potency is the fitted concentration of half-maximal effect. In outline: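 In this parallel viability measure, GeneBLAzer RXR-alpha HEK 293T cells (2% charcoal-stripped FBS) were given a 5 hr preincubation, treated with compounds 16 hr at 37 C, and read by CellTiter-Glo luminescence.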
For orientation: In qHTS, concentration-response curves come from the screen itself.

The nature of assay [2]: qHTS assay to identify small molecule antagonists of the retinoid acid receptor (RAR) signaling pathway - cell viability counter screen (AID 1159551). Note: nearly all actives have a fitted effect of over 35% in size. Note: potency is the fitted concentration of half-maximal effect. Put shortly: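 ATP-based viability, C3RL4 cells, 6 h at 37 C with 1 uM final retinol co-added after compound; luminescence read 30 min post CellTiter-Glo, RT.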
Assay [3] in a line: qHTS assay to identify small molecule antagonists of the retinoic acid receptor (RAR) signaling pathway (AID 1159552; note: nearly all actives have a fitted effect of over 50% in size; note: potency is the fitted concentration of half-maximal effect). Put shortly:
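C3RL4 RARE-luc cells, overnight plating; retinol 1 uM final added right after compound; 6 hr 37 C; luciferase read at 30 min RT.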

Assay [4] can be described thus: qHTS assay to identify small molecule antagonists of the estrogen related receptor (ERR) signaling pathway - cell viability counter screen (AID 1224818).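 Note: series mostly up to about 46 µM; viability measured after 17.5 h of compound exposure.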 Put shortly: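 Quantitative high-throughput viability counter screen in ERR cells. Compounds (DMSO) incubated 17.5 h at 37 C; read-out was CellTiter-Fluor fluorescence.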
Assay [5] in a line: qHTS assay to identify small molecule antagonists of the estrogen related receptor (ERR) signaling pathway (AID 1224819;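 note: luminescence from an ERR-driven luciferase reporter measured with One-Glo reagent; series mostly up to about 46 µM; nearly all actives have a fitted effect of over 50% in size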). Put shortly:
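ERR reporter cell line (NTP) plated at 2,000 cells/well, settled 6 h at 37C/5% CO2, then exposed to LOPAC compounds for 18 h at 37C. One-Glo luciferase luminescence read after 30 min at room temperature.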

A short description of assay [6]: qHTS assay to identify small molecule agonists of the estrogen related receptor (ERR) signaling pathway (AID 1224820). In outline: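 Following a 6 h settling period, 2,000 ERR cells per well receive DMSO-dissolved compounds by pin tool and incubate 18 h at 37 C; agonist activity is scored from One-Glo luminescence read 30 min post-addition.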
Assay [7] has as its system estrogen-related receptor alpha (ERRalpha) with PGC-1alpha coactivator, human. Kind of assay: qHTS assay to identify small molecule antagonists of the estrogen related receptor signaling pathway with the pleiotropic PPARgamma coactivator (PGC) (AID 1224821; calls by dose curve;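 note: series mostly up to about 46 µM; lower luminescence signal means antagonism of PGC/ERR signalling; nearly all actives have a fitted effect of over 50% in size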). In outline: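 Screening used NTP's PGC/ERR cells, dosed via pin tool with compound in DMSO alongside positive and negative controls. After 18 h at 37 C, One-Glo reagent sat 30 min at room temperature before luminescence detection.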

Assay [8] in a line: qHTS assay to identify small molecule agonists of the estrogen related receptor signaling pathway with the pleiotropic PPARgamma coactivator (PGC) (AID 1224823). In outline:
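In this quantitative high-throughput screen, an 18 h, 37 C treatment of PGC/ERR cells with compounds in DMSO preceded a One-Glo luminescence read taken after 30 min at room temperature.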

Molecules are shown by their SMILES. Results filed as inconclusive are left out. Values without a mark were called inactive. Active and inactive are the calls of the source. Unless noted, calls come from the whole dose curve; as a rule, active = well fitted curve in the direction sought with a large enough effect in the repeat runs; inconclusive = weak or mixed curves; inactive = no such curve, though single readings can be large; an effect the other way counts as inactive or inconclusive.
% is set by controls: 0 for no effect and ±100 for the full control effect.

Regarding `COc1cc(C=O)cc2c1[C@H](COC(N)=O)[C@]1(OC(C)=O)ON2C[C@H]2[C@@H]1N2C(C)=O`, the Potency result in assay [1] and in assay [2] was “inactive” each time.
Take `CC(=O)c1ccc(-c2ccccc2)cc1`: the Potency result in assay [1], in assay [2] and in assay [3] was “inactive” throughout.
For `CC(C)OS(C)(=O)=O`, the Potency result in assay [1] and in assay [2] was “inactive” each time.
For `CC1(C)CN=C(NN=C(/C=C/c2ccc(C(F)(F)F)cc2)/C=C/c2ccc(C(F)(F)F)cc2)NC1`, the values for the Potency in assay [1], in assay [2] and in assay [3] were 13.8 µM (active), 43.3 µM (active) and 9.69 µM (active), respectively.
Consider `COP(=O)(CCC(=O)NCO)OC`, for which the Potency entry in assay [1], in assay [2] and in assay [3] was “inactive” in each case.
With `CC(C)C1CCC(Cc2ccc(Cl)cc2)C1(O)Cn1cncn1` (stereo unspecified), the Potency is 54.4 µM (active) in assay [1] and 60.5 µM (active) in assay [2].
For the compound `O=[N+]([O-])O.O=[N+]([O-])O.[Cd]`, in assay [1], the Potency was 43.6 µM (active). Further, the Potency result in assay [2] is “inactive”.
Take `Cn1cc(C2=C(c3cn(C4CCN(Cc5ccccn5)CC4)c4ccccc34)C(=O)NC2=O)c2ccccc21`: the Potency entry in assay [1], in assay [2] and in assay [3] was “inactive” throughout.
In the case of `CCC[CH2][Sn]([CH2]CCC)([CH2]CCC)[O]C(=O)c1ccccc1`, the Potency in assay [1] is 1.23 µM (active); in assay [2] it was 4.86 µM (active); in assay [3], 0.686 µM (active).
In the case of `CC1(C)[C@H](C(=O)O[C@H](C#N)c2cccc(Oc3ccccc3)c2)[C@@H]1/C=C(\Cl)C(F)(F)F`, the Potency result in assay [1] and in assay [2] was “inactive” throughout.
In the case of `COC12CC[C@@]3(C[C@@H]1C(C)(O)C(C)(C)C)[C@H]1Cc4ccc(O)c5c4[C@@]3(CCN1CC1CC1)[C@H]2O5` (stereo partly specified), the Potency in assay [1] is 21.7 µM (active); in assay [2] it was 60.7 µM (active); in assay [3], 54.1 µM (active).
Consider `CN(CCCC(O)c1cccnc1)N=O` (stereo unspecified), for which the Potency entry in assay [1], in assay [2] and in assay [3] was “inactive” in each case.
For the compound `Oc1ccc2ccc3cccc4ccc1c2c34`, the Potency in assay [1] was 49 µM (active). The Potency result in assay [2] and in assay [3] was “inactive” throughout.
Consider `CCOP(=S)(OCC)SCS(=O)(=O)CC`, for which the Potency result in assay [1], in assay [2] and in assay [3] was “inactive” throughout.
On to `Clc1ccc(Oc2ccccc2)cc1`, for which the Potency entry in assay [1], in assay [2] and in assay [3] was “inactive” each time.
For `CCS(=O)(=O)c1cccnc1S(=O)(=O)NC(=O)Nc1nc(OC)cc(OC)n1`, the Potency result in assay [1], in assay [2] and in assay [3] was “inactive” throughout.
For `CCCCCCCCCCCCCCCCCCn1cc[n+](C)c1`, the Potency was 10.9 µM (active) in assay [1], 48.3 µM (active) in assay [2] and 21.6 µM (active) in assay [3].
The like results for `ClCCN1CCOCC1` were, in that order, “inactive”, “inactive” and “inactive”.
As to `O=C(Cl)c1ccc(Cl)cc1`, the Potency entry in assay [1] and in assay [2] was “inactive” throughout.
`Cc1cc(C)c(C2=C(OC(=O)CC(C)(C)C)C3(CCCC3)OC2=O)c(C)c1`: the Potency result in assay [1] and in assay [2] was “inactive” throughout.
As for `[Hg+2].[I-].[I-]`, the Potency in assay [1] is 3.89 µM (active); in assay [2] it was 10.9 µM (active).
Turning to `CCSC(C)CC1CC(=O)C(/C(CC)=N/OC/C=C/Cl)=C(O)C1` (stereo unspecified), the Potency result in assay [1], in assay [2] and in assay [3] was “inactive” in each case.
`CCOP(=S)(OCC)SCCS(=O)(=O)CC`: the Potency entry in assay [1] and in assay [2] was “inactive” in each case.
As for `COc1cc(N)c(Cl)cc1C(=O)NC1CN2CCC1CC2` (stereo unspecified), the Potency entry in assay [1] and in assay [2] was “inactive” throughout.
`O=C(O)C1C2CCC(O2)C1C(=O)O` (stereo unspecified): the Potency result in assay [1], in assay [2] and in assay [3] was “inactive” each time.
`CCCCCCCCCCCCCC[P+](CCCCCC)(CCCCCC)CCCCCC` (tested in a mixture with another compound): the Potency was 9.77 µM (active) in assay [1] and 27.3 µM (active) in assay [2].
Take `Oc1ccc(C2(c3ccc(O)cc3)CCCCC2)cc1`: the values for the Potency in assay [1] and in assay [3] were 36.8 µM (active) and 41 µM (active), respectively. Further, the Potency result in assay [2] was “inactive”.
Take `ClC(Cl)=C(Cl)Cl`: the Potency entry in assay [1] and in assay [2] was “inactive” each time.
As to `CC(O)C#N` (stereo unspecified), the Potency result in assay [1], in assay [2] and in assay [3] was “inactive” throughout.
With `CC(Cc1ccc(C(C)(C)C)cc1)CN1C[C@@H](C)O[C@@H](C)C1` (stereo partly specified), the Potency entry in assay [1] and in assay [2] was “inactive” each time.
On to `FC(Cl)(Cl)Cl`, for which the Potency entry in assay [1], in assay [2] and in assay [3] was “inactive” throughout.
Regarding `Brc1c(Br)c(Br)c(Oc2c(Br)c(Br)c(Br)c(Br)c2Br)c(Br)c1Br`, the values for the activity change, negative = cytotoxicity in assay [1] and in assay [2] were 2.64% [at 15.8 µM] and 2.15% [at 19 µM], respectively. In assay [3], the activity, negative = inhibition is -8.07% [at 19 µM].
`CN(C)C1CSSSC1`: the Potency entry in assay [1], in assay [2] and in assay [3] was “inactive” throughout.
For `CCC(C)(C)C(=O)OC1=C(c2ccc(Cl)cc2Cl)C(=O)OC12CCCCC2`, the Potency result in assay [1], in assay [2] and in assay [3] was “inactive” each time.
Take `ClCc1ccc(Cl)cc1Cl`: the Potency result in assay [1] and in assay [2] was “inactive” each time.
Consider `NC(=O)CCl`, for which the Potency entry in assay [1], in assay [2] and in assay [3] was “inactive” throughout.
Turning to `N#Cc1ccccc1Cl`, the Potency entry in assay [1], in assay [2] and in assay [3] was “inactive” in each case.
`O=c1ssc(Cl)c1Cl`: the Potency entry in assay [1] was “inactive”. The Potency in assay [2] is 68.6 µM (active); in assay [3], 61.1 µM (active).
For `O=C(CCCN1CCC2(CC1)C(=O)NCN2c1ccccc1)c1ccc(F)cc1`, the Potency result in assay [1], in assay [5] and in assay [7] was “inactive” in each case. Besides, the compound was called inactive in assay [4], in assay [6] and in assay [8].

The record behind these values is PubChem BioAssay (Tox21).
